As a reminder, the inhibition is the relative decrease from the control value, in per cent.

In all, about 220,000 compounds went through this assay and about 2,400 (1.1%) were called active. Many of the other results were omitted from the sample, so actives are more common in it than they were. Unmarked numbers belong to inactive results.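 The calls were made as follows: active = inhibition above the campaign mean plus 3 SD over all tested compounds (cut at about 24% in these data); inactive = the rest.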

This assay is described as follows: viability loss in Ba/F3 EpoR-JAK2V617F cells – cell-based, luminescence, JAK2V617F inhibitor project, primary screen (AID 1446).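 Also: cytokine-independent growth of Ba/F3 cells driven by EpoR plus mutant JAK2; 0% = DMSO-treated cells and 100% = JAK inhibitor I control.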 To be noted: ATP luminescence, at 5.6 µM, active compounds read high.
With `CC1=CC(=Cc2sc3ccccc3[n+]2C)C=C(C)O1`, the inhibition was 101% (active). For the compound `Cc1ccc(CN2CCCC(C(=O)c3ccc4c(c3)OCO4)C2)cc1C` (stereo not given), the inhibition was -3.5%. As for `CC1(C)Cc2c(C#N)c(N3CCNCC3)nc(-c3ccco3)c2CS1`, the inhibition was 1.65%. As for `CCCCC(=O)N/N=C/c1c(O)n(CCC2=CCCCC2)c(=O)[nH]c1=O`, the inhibition was -0.19%. Next, `O=C(O)COc1ccccc1/C=C1\C(=O)NC(=O)N(CCC2=CCCCC2)C1=O`: -1.88%; `Cc1cccc(NC(=O)OC2CN3CCC2CC3)c1` (stereo not given): 2.6%. As to `CSc1nc2ccc(C)cc2c(=O)n1-c1cccnc1`, the inhibition was 3.49%.

Take `CCOc1ccc(-c2cc(C)[n+](CCN(CC)CC)c(-c3ccc(OCC)cc3)c2)cc1`: the inhibition is 98.2% (active). As for `CC1=C(C(=O)Nc2ccccc2)S(=O)(=O)CCO1`, the inhibition was -1.56%. Consider `COc1cc(OC)cc(C2(C#N)CCN(C)CC2)c1`, for which the inhibition is -0.42%. Take `O=c1[nH]c(=O)n(CCc2ccccc2)c(O)c1/C=N/N1CCOCC1`: the inhibition was -2.98%. For `CN1CCN(/N=C/c2c[nH]c3ccccc23)CC1`, the inhibition was -2.46%. Take `CCOc1cccc(=NC2CCCCC2)c2c(C)[nH]c(C)c12`: the inhibition was 34% (active). On to `CCOP(=O)(OCC)C(NC(=O)c1ccc(OC)cc1)C(Cl)(Cl)Cl` (stereo not given), for which the inhibition was 1.2%. Regarding `CCCCCCCCCCCCn1ccc(=N)cc1`, the inhibition was 98.4% (active).

As for `CCOP(=O)(OCC)C(NC(=O)NC)C(N)=O` (stereo not given), the inhibition is 3.57%.

As to `O=C1NC(=O)N(CCc2ccc(F)cc2)C(=O)/C1=C/C=C/c1ccccc1`, the inhibition was 1.28%.

With `O=c1[nH]c(=O)n(CCc2ccc(F)cc2)c(O)c1/C=N/N1CCCCC1`, the inhibition was -0.8%. `CC1=C2C(=O)C3C(CC=C4CC(OC5OC(O)C(O)C(O)C5CO)CCC43C)C2CCC12OC1CC(C)CNC1C2C` (stereo not given): the inhibition is 0.84%. Regarding `Cn1c(O)c(C(=Nc2ccc(F)cc2)c2ccccc2)c(=O)n(C)c1=O`, the inhibition was -3.28%.

For the compound `CN(C)CC1Oc2ccccc2OC1(O)c1ccccc1` (stereo not given), the inhibition was 91.1% (active). `CNC(=O)O/N=C(\N)Cc1csc2ccc(Cl)cc12`: the inhibition was 1.27%. `O=c1[nH]c(=O)n(-c2ccc(F)cc2)c(O)c1C=NCCN1CCCCC1`: the inhibition was 0.16%. As for `COc1ccc(-n2c(-c3ccccc3)nc3ccccc3c2=O)cc1`, the inhibition was 0.29%.

`O=c1[nH]c(CN2CC=C(c3ccccc3)CC2)nc2scc(-c3cccs3)c12`: the inhibition is -4.83%.

The values are drawn from PubChem BioAssay AID1446 (The Scripps Research Institute Molecular Screening Center, 2008).
